Measurements: PubChem BioAssay (NCATS)
Inconclusive results are not listed. Calls of active or inactive are those of the source. Unless noted, calls follow the shape of the dose curve; as a rule, active = well fitted curve in either direction with a large enough effect (not every such curve was filed as active); inconclusive = small, poorly fitted or top-dose-only effect, or another doubt; inactive = flat fitted curve, though single readings scatter.

Assays:
[1] = AP1 Signaling Pathway (AID 357); conditions: ME-180 AP-1-bla reporter, EGF-induced, beta-lactamase ratio, 5 h; at 17.2 µM (top of the series) unless noted;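 also: ME-180 reporter cells stimulated with EGF at its EC50 level; % is scaled to controls: 0 for no effect and ±100 for the full control effect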
Procedure, shortened: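 Titration-series screen for positive or negative modulators of EC50 EGF-induced signaling in ME-180 cells carrying an AP-1-driven beta-lactamase reporter. After 5 hours at 37 degrees Celsius, CCF4 460nm/530nm emission ratio gave %Activity; AC50 values derived.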

[2] = Stat Signaling Pathway (AID 446); conditions: ME-180 (cervical carcinoma) SIE beta-lactamase reporter, IL-6 stimulated, 5 h; at 17.2 µM (top of the series) unless noted;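 also: ME-180 cervical cancer cells given 40 pM IL-6 alongside compound; SIE-controlled beta-lactamase reporter measured as 460/530 nm FRET emission ratio; % is scaled to controls: 0 for no effect and ±100 for the full control effect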
Procedure, shortened: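 Normalization used AC90 stimulation (300 pM IL-6) and AC90 inhibition (125 nM pan-JAK inhibitor at 40 pM IL-6). The underlying signal is SIE-driven beta-lactamase in ME-180 cells after 5 h IL-6 exposure with compound.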

[3] = molecular target: Glucocorticoid receptor (Homo sapiens) (UniProt P04150); assay: GR-GFP Redistribution (AID 450;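 active = compounds whose dose series gives a full or clear partial fitted curve of increased nuclear translocation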; also: potency is read from the fitted curve at half-maximal effect)
Sequence of Glucocorticoid receptor (Homo sapiens) (P04150 whole entry, looked up): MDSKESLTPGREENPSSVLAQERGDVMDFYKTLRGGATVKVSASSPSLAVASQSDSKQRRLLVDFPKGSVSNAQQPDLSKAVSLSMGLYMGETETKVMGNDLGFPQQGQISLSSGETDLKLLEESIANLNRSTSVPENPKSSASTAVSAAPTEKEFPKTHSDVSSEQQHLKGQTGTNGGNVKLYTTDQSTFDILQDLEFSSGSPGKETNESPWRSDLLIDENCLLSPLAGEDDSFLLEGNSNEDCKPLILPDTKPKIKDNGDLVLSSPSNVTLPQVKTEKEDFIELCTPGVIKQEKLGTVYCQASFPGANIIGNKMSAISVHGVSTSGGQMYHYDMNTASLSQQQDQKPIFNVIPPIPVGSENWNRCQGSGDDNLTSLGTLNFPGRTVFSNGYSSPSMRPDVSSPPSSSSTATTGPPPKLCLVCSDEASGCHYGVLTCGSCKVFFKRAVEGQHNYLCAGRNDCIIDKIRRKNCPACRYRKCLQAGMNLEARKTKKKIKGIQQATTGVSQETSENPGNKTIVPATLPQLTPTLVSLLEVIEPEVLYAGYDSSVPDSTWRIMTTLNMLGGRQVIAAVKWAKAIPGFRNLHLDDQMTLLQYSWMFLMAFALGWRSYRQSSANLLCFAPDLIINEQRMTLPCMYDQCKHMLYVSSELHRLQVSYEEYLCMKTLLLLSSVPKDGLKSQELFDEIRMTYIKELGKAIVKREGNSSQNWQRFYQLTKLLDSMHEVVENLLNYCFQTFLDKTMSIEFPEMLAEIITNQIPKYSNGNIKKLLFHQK

| SMILES | activity change, negative = inhibition [1] | activity, negative = inhibition [2] | Potency [3] |
| --- | --- | --- | --- |
| Cc1nn2cnc3sc4c(c3c2nc1=O)CCCC4 | 10.1% (inactive) | -8.12% (inactive) | > 20.6 µM (inactive) |
| CCOc1ccc(-c2nn3c(-c4ccc(OC)cc4)nnc3s2)cc1 | -1.24% (inactive) | 24.4% (inactive) | > 20.6 µM (inactive) |
| Cc1nc(N2CCN(C(=O)c3ccc(Cl)cc3)CC2)c(C#N)c2c1COC(C)(C)C2 | -10% (inactive) | -17.4% (inactive) | > 20.6 µM (inactive) |
| Oc1ccc(Br)cc1-c1cc(-c2ccccc2F)[nH]n1 | 13.3% (inactive) | -0.726% (inactive) | > 20.6 µM (inactive) |
| CCCSc1nnc2n(C)c(=O)c3c4c(sc3n12)CCC4 | -1.82% (inactive) | -5.35% (inactive) | > 20.6 µM (inactive) |
| COC(=O)c1sc2nc(N3CCCCC3)c3c(c2c1N)CC(C)(C)N(C)C3 | 21% (inactive) | 9.93% (inactive) | > 20.6 µM (inactive) |
| CCCCn1c(O)c(C=NCCCN(C)C)c(=O)[nH]c1=O | -1.31% (inactive) | 3.99% (inactive) | > 20.6 µM (inactive) |
| CCCCC(=O)C1CCN(Cc2ccccc2)CC1 | 4.33% (inactive) | 3.33% (inactive) | > 20.6 µM (inactive) |
| CCOP(=O)(c1ccccc1)c1nc(-c2ccccc2C)oc1N1CCCCC1 (stereo not given) | -1.96% (inactive) | 0.694% (inactive) | > 20.6 µM (inactive) |
| COc1cccc(C(=O)c2sc(NC(C)C)nc2N)c1 | -116% (active) | -103% (active) | > 20.6 µM (inactive) |
